In the library only some 3.1% were active in any assay of this set; here they are far more common.
BRCT inh green: BRCA1 BRCT-phosphoprotein interaction inhibition; P38398; BRCA1 BRCT-phosphopeptide binding, green fluorescence polarization; Potency, µM (top dose mostly 76.9 µM), for inactives: top-dose activity change, negative = inhibition, hits mostly inhibitors; actives 0.05% (n = 75,000);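 also: potency is read from the fitted curve at half-maximal effect; plate controls were peptide without protein for full effect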
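Compounds were incubated for 12 min at room temperature with a complex of 100 nM fluorescein-tagged pBACH1 decapeptide and 250 nM His-tagged BRCT protein. Buffer was phosphate pH 7.3 with EDTA, DTT and Tween 20. Disruption of binding lowers the polarization signal.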
Pol III holo inh: inhibitors of bacterial DNA polymerase III holoenzyme | reconstituted DNA polymerase III holoenzyme replication, biochemical | Potency, µM (highest dose often 57.1 µM), for the others: top-dose activity change, negative = inhibition | actives 0.25% (n = 71,000) | AID 603; also: potency is read from the fitted curve at half-maximal effect; % is scaled to controls: 0 for no effect and ±100 for the full control effect
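Reconstituted *E. coli* holoenzyme (0.35 nM Pol III, 1 nM beta, 154 nM SSB, 2 nM primase) was preincubated with compound for 15 min at RT. Synthesis on 1.4 nM ssM13Gori ran 35 min, then was stopped with PicoGreen/EDTA and read as dsDNA fluorescence.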
ALOX15 inhib: 15-hLO (ALOX15) enzyme inhibition; actives 1.4% (n = 74,000); purified 15hLO-1, xylenol orange hydroperoxide absorbance; Potency, µM (doses to about 57.1 µM), for the others: at the highest dose activity change, negative = inhibition, hits mostly inhibitors; also: potency is read from the fitted curve at half-maximal effect; % is scaled to controls: 0 for no effect and ±100 for the full control effect; nearly all actives have a fitted effect of over 55% in size
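Readout: Fe(III)-xylenol orange absorbance, 573-to-405 nm ratio as reaction progress. Enzyme 40 nM purified human 15hLO-1, substrate 50 uM arachidonic acid, 6 min RT after 15 min compound preincubation; Hepes pH 7.5 buffer with Triton X-100.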
YjeE inh: YjeE (TsaE) inhibition, E. coli; P0AF67; purified YjeE enzyme, qHTS inhibition assay; Potency, µM; actives 0.05% (n = 71,000); AID 605
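Fluorescence polarization of a BODIPY Texas Red–ADP probe (2 uM) bound to purified YjeE (10 uM) was read after 15 min room-temperature incubation with compounds. Loss of polarization marks inhibitors; ADP serves as titrated control.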
BRCT inh red: inhibitors of human BRCA1 BRCT-phosphoprotein interaction (red fluorophore). P38398. BRCT-phosphopeptide binding, red fluorescence polarization. Potency, µM (doses to about 76.9 µM), without a hit: at the highest dose activity change, negative = inhibition, most hits filed as inhibitors. actives 0.03% (n = 75,000). AID 892; also: % is scaled to controls: 0 for no effect and ±100 for the full control effect
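Fluorescence polarization: 100 nM His-tagged BRCA1 BRCT with 100 nM TAMRA-labelled phospho-BACH1 decapeptide, phosphate buffer pH 7.3 with 150 mM NaCl, DTT, 0.01% Tween 20; 12 min RT. Binding inhibition seen as FP decrease.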
Tau fil binding: tau filament binding | actives 2% (n = 71,000) | recombinant tau filaments, thioflavin S fluorescence, 15 h; filaments grown with octadecylsulfate alongside compound | Potency, µM (series often up to 57.1 µM), for the others: top-dose activity change, negative = inhibition | P10636;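 also: potency is read from the fitted curve at half-maximal effect; % is scaled to controls: 0 for no effect and ±100 for the full control effect; actives lower thioflavin S fluorescence by blocking filaments or displacing dye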
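His-tagged recombinant human tau (exons 2, 3 and 10 included), 1 uM, was induced to fibrillize by 30 uM sodium octadecylsulfate with compound present. After 15 h at 37 C, thioflavine S fluorescence (ex 450, em 510 nm) was read.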
Active calls of the source: *; i = inactive; ? = inconclusive; . = no result given; ! = a repeat was not active; [ ] = another dose, or the depositor's remark. Calls follow the shape of the dose curve; as a rule, active = well fitted curve in the direction sought with a large enough effect; inconclusive = small, poorly fitted or top-dose-only effect, or another doubt; inactive = no such curve, though single readings can be large; an effect the other way counts as inactive or inconclusive.

SMILES	BRCT inh green	Pol III holo inh	ALOX15 inhib	YjeE inh	BRCT inh red	Tau fil binding
Cc1ccc(C)c(NC(=O)NCc2ccc(Cl)cc2)c1	0%[15.4 µM]	-8%[11.4 µM]	0%[11.4 µM]	i	0%[15.4 µM]	0%[11.4 µM]
O=S(=O)(NCCN1CCCC1)c1cccc2cccnc12	2%	-8%	10µM*	i	-3%	?
CCCCOc1ccc(-c2ncc(Cl)cn2)cc1	2%	4%[11.4 µM]	1%[11.4 µM]	i	2%	15%[11.4 µM]
CC(=O)Nc1ccc(OC[C@@H](O)CNC(C)C)cc1	-2%	-2%	?	i	2%	40µM*!
CCN1C(=O)[C@H]2[C@H]3[C@H](O)[C@H](O)C/C(=N/OC[C@@H](O)COCc4ccco4)[C@H]3CC[C@@H]2C1=O	-4%[15.4 µM]	.	-2%[11.4 µM]	.	-1%[15.4 µM]	.
COc1ccc2c(c1)N(C[C@@H](C)CN(C)C)c1ccccc1S2	3%[34.4 µM]	-3%[25.6 µM]	-3%[25.6 µM]	i	-1%[34.4 µM]	10µM*
O=S(=O)(NCCNC/C=C\c1ccc(Br)cc1)c1cccc2cnccc12	-1%	-2%	-16%	i	-2%	-7%
CCOC(=O)CSC1=C(C#N)C(c2ccc(F)cc2)C(C(C)=O)=C(C)N1 (stereo not drawn)	-2%	2%	-9%	i	0%	12%
C=CCn1c(-c2cccs2)nc2ccccc21	1%	-6%	0%	i	-3%	3%
Cc1cc(-c2ccccc2)c2c3c(cn2n1)c(=O)n(C)c(=O)n3C	0%	1%	-1%	i	-2%	13µM*
O=C(NCCC1=CCCCC1)C1CCCN(S(=O)(=O)c2cccc3cccnc23)C1 (stereo not drawn)	1%	3%	20µM*	i	2%	1%
COc1ccc2nc(NC(=O)C3CCCN(S(=O)(=O)c4cccc5nonc45)C3)sc2c1 (stereo not drawn)	19%	5%	?	i	2%	10µM*
CCCCCCNC(=O)C(C#N)c1nc2ccccc2nc1N1CCCC1 (stereo not drawn)	10%	4%	2%	i	1%	-9%
O=C1C2C3C=CC(C3)C2C(=O)N1CNc1ccc(O)cc1 (stereo not drawn)	-4%	-13%	?	i	-4%	16µM*
OC[C@@H]1O[C@@H](n2cnc3c(NC4CCCC4)ncnc32)[C@@H](O)[C@H]1O	-3%	-9%	-5%	i	-4%	-10%
O=C(c1cccc(F)c1)N1CCC2(CC1)CCN(c1ncccn1)CC2	-1%	-9%	-6%	i	-1%	-4%
Cc1cc(C)n2nc3nc(N4CCCCC4)nc(-c4ccco4)c3c2n1	-5%	-19%	16µM*	i	-6%	20µM*
CCCn1c(C)nc2c(NC(C)CN(C)C)nc(C)nc21 (stereo not drawn)	-3%	4%	-2%	i	-1%	15%
O=C(c1csnn1)N1CCC2(CCCN(c3ccccc3)C2)CC1	-2%	-3%	-3%	i	0%	-6%
O=C(c1cnccn1)N1CCC2(CCCN(C(c3ccccc3)c3ccccc3)C2)CC1	0%	2%	-1%	i	-1%	-1%
COC(=O)NC(c1ccccc1)C(C#N)C(=O)OC (stereo not drawn)	-1%[15.4 µM]	.	10%[11.4 µM]	.	0%[15.4 µM]	.
Nc1nc(-c2ccccc2)cc(N2CCCCC2)n1	0%	-9%	-20%	i	0%	25µM*
N#CC1=C(N)N(c2ccccc2C#N)C2=C(C(=O)CCC2)C1c1ccsc1 (stereo not drawn)	-2%	-7%	-13%	i	0%	?

High-throughput results: PubChem, National Center for Advancing Translational Sciences (NCATS)
